Assay results published in PubChem BioAssay (NCI).
About 83,000 compounds went through this panel and 20% of them were active in at least one assay; those are over-represented in the sample as a whole.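 Interpretation: 100, growth as untreated; towards 0, rising growth inhibition; 0, no net growth; 0 to -100, cell death. Compounds scoring below 10 were considered active.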 Values without a mark were called inactive. Calls of active or inactive are those of the source.

Assays:
Assay in all cases: NCI-60 one-dose screen, 48 h (100 = growth as untreated, 0 = no growth, -100 = all killed)
Conditions in all cases: 10 µM unless noted
[1] = system: SR leukemia
[2] = system: RPMI-8226 leukemia
[3] = system: OVCAR-8 ovarian
[4] = system: OVCAR-5 ovarian
[5] = system: OVCAR-4 ovarian
[6] = system: SK-OV-3 ovarian
[7] = system: IGROV1 ovarian
[8] = system: OVCAR-3 ovarian
[9] = system: HS 578T breast
[10] = system: NCI/ADR-RES ovarian
[11] = system: T-47D breast
[12] = system: BT-549 breast
[13] = system: MDA-MB-435 melanoma
[14] = system: SW-620 colon
[15] = system: MCF7 breast
[16] = system: HCT-116 colon
[17] = system: KM12 colon
[18] = system: HCC-2998 colon

Row | Compound | growth [1] | growth [2] | growth [3] | growth [4] | growth [5] | growth [6] | growth [7] | growth [8] | growth [9] | growth [10] | growth [11] | growth [12] | growth [13] | growth [14] | growth [15] | growth [16] | growth [17] | growth [18]
1 | CNCCCn1c2c(c3ccc(Cl)cc3c1=O)C(=O)c1cc(OC)cnc1-2 | -33.5% (active) | -56.3% (active) | 40.8% | 91.9% | 58.8% | 23.7% | 50.3% | 49.3% | 71.7% | 46.5% | 40% | 45.9% | 55.8% | -63.6% (active) | -45.4% (active) | -81.4% (active) | 40.7% | –
2 | O/N=C1\c2ccccc2-c2ccc(Br)cc21 | 102% | 105% | 105% | 113% | 104% | 113% | 116% | 118% | 158% | 115% | 97.2% | 115% | 113% | – | 91.1% | 114% | 115% | 102%
3 | COc1cc(CN(c2ccc(C)cc2)C2OC(=O)c3ccccc32)cc(OC)c1OC (stereo unspecified) | -6.82% (active) | 85.4% | 50.1% | 40.3% | 65.9% | -6.21% (active) | 46.2% | 6.21% (active) | 59.5% | -16.7% (active) | 53.8% | 20.8% | -17.8% (active) | – | 13.9% | 6.74% (active) | 17.1% | 4.25% (active)
4 | CCN(CC)CCNC(=O)C(F)(F)C(F)(F)C(F)(F)F | 106% | 107% | 114% | 99.2% | 112% | 101% | 138% | 109% | 96.7% | 113% | 110% | 98.7% | 109% | – | 108% | 96.2% | 101% | 105%
5 | Nc1ncnc2c1N=C(c1ccc3c(c1)OCO3)CC(c1ccc(Cl)cc1)N2 (stereo unspecified) | 41.3% | 18.4% | 89.8% | 68.5% | 77.7% | 78.9% | 13% | 103% | 70.2% | 60% | 55.8% | 81.2% | 78.7% | 79.9% | 56.6% | 87.3% | 71.7% | –
6 | CC(=O)CC(c1ccc([N+](=O)[O-])cc1)c1c(O)c2ccccc2oc1=O (stereo unspecified) | 92.9% | 108% | 105% | 100% | 110% | 108% | 107% | 109% | 97.9% | 105% | 95.7% | 88.5% | 103% | 101% | 102% | 101% | 98.5% | –
7 | COc1ccc2nc3cc(Cl)ccc3c(NC(=O)CSc3ccc(Cl)cc3)c2c1 | -10.1% (active) | -41.4% (active) | -63.8% (active) | -87.2% (active) | -96.8% (active) | -94.2% (active) | -91.5% (active) | -96.4% (active) | -43.2% (active) | -65% (active) | -79.6% (active) | -98.7% (active) | -82.4% (active) | -80.4% (active) | -60% (active) | -94.4% (active) | -75.4% (active) | –
8 | C=C1C(=O)O[C@H]2[C@H]1CC/C(COC(=O)NCc1c[nH]c3ccc(OC)cc13)=C\CC[C@@]1(C)O[C@@H]21 | 8.82% (active) | -25.8% (active) | 21.3% | 45.2% | 19.9% | 68.3% | -21.7% (active) | -84.2% (active) | 61.8% | 73.1% | -52% (active) | -24% (active) | 22.3% | – | 5.33% (active) | -79.4% (active) | 51.3% | 45.1%
9 | O=c1nc(-c2ccccc2)c2cc(-c3ccc(N4CCOCC4)cc3)ccc2[nH]1 | 71.2% | 51.3% | 82% | 99.5% | 91% | 77.1% | 81.6% | 97.1% | 84% | 95.3% | 52.4% | 88% | 76.6% | 86.8% | 71.2% | 74.3% | 85.7% | –
10 | Cc1ccccc1NC(=O)c1sc2nc3c(cc2c1N)C(=O)CCC3 | 34.4% | 67.2% | 78.6% | 80.8% | 67.6% | 22.1% | 77% | 4.33% (active) | 25.8% | 22.6% | 43.9% | 55.6% | -12.9% (active) | – | 21.7% | 34.5% | 19.2% | 67%
11 | O=C1CCCN1C(O)CCN(Cc1ccccc1)Cc1ccc(Cl)cc1 (stereo unspecified) | 83% | 98.5% | 96.7% | 99.2% | 103% | 101% | 100% | 108% | 104% | 106% | 99.6% | 105% | 103% | – | 94.1% | 96.7% | 105% | 108%
12 | CC(C)CCC(=O)[C@@H](C)[C@H]1[C@@H](OC2OCC(O)C(O)C2NS(C)(=O)=O)C[C@H]2[C@@H]3CC=C4C[C@@H](O)CC[C@]4(C)[C@H]3CC[C@]12C (stereo partly specified) | 17% | -26.1% (active) | 35.4% | 64.5% | 75.5% | 0.627% (active) | 61.2% | 68.8% | -4.14% (active) | 82.7% | 43.6% | 22% | 1.92% (active) | 11.9% | 17.1% | 24.9% | 47% | –
13 | CCCC(CCC)(C(N)=O)C(=O)O | 111% | 112% | 102% | 99.6% | 101% | 105% | 119% | 110% | 106% | 107% | 111% | 98.7% | 102% | – | 109% | 102% | 106% | 100%
14 | COc1ccc(C(=O)C(CN(C)C)c2ccc(OC)cc2)cc1 (stereo unspecified) | 0.837% (active) | 1.35% (active) | 42.2% | 94.8% | 73.1% | 98.8% | 86.9% | -4.36% (active) | 92.2% | 67.3% | 56.7% | 2.74% (active) | 43.8% | – | 18.5% | 14.7% | 78% | 117%
15 | COc1ccc2c(c1)sc1nc(-c3ccccc3)c(-c3cccc4ccccc34)n12 | 10.5% | 18.8% | 19.4% | 44.7% | 65% | 10.5% | 34.4% | -50.3% (active) | 19.8% | 4.62% (active) | 60.5% | – | -49.4% (active) | 27.8% | 27.7% | 18.6% | 15.7% | -26.8% (active)
16 | CNC(=O)c1c(NC(=O)c2cccc(C(F)(F)F)c2)sc2c1CCC(=O)C2 | 1.53% (active) | -33% (active) | 8.86% (active) | -22.2% (active) | -81.5% (active) | -5.12% (active) | -24.8% (active) | 3.37% (active) | 17.7% | -7.1% (active) | -32.8% (active) | -14.8% (active) | 4.37% (active) | -17.8% (active) | 0.296% (active) | 0.607% (active) | -12.9% (active) | –
17 | c1coc(CNc2c3ccccc3nc3ccccc23)c1 | 34% | 56.6% | 47.5% | 76.4% | 56.2% | 70.9% | 61.8% | 96.9% | 84% | 44.8% | 69.3% | 97.4% | 87.6% | – | 21.3% | 24.1% | 85.5% | 68.9%
18 | COc1ccc(/C(C)=N/NC(=O)CSc2nc3ccccc3c(=O)n2CCc2ccc(S(N)(=O)=O)cc2)cc1 | 40.2% | 5.61% (active) | -12.9% (active) | 55% | -54.1% (active) | -31.8% (active) | 19.1% | 16.6% | 29.5% | 79.4% | 22.3% | 64.2% | 16.7% | 54.6% | 59.1% | -47% (active) | 25.1% | –
